A number with no mark means an inactive call. The rule behind the calls is not given here.
Assay: inhibitors of hydroxyurea-induced Chk1 phosphorylation, primary screen, imaging, HeLa, phospho-Chk1 antibody, percent positive cells (AID 1186)
Conditions: hydroxyurea-induced phospho-Chk1 immunofluorescence imaging, higher = more signal

Row | SMILES | z-score
1 | Cc1ccccc1C(O)C1C=CC2C(=O)N(C)C(=O)C2N1N1CCCCC1 (centres undefined) | 0.193
2 | O=C(CS)NCCCCCCNC(=O)[C@H]1C[C@H]2C(=O)N3CCC[C@H]3C(=O)N2[C@H]1c1cccc(OCCO)c1 | -0.188
3 | CCCC[C@@H]1C[C@H]1[C@@H](NC(=O)c1ccc(-c2ccccc2)cc1)c1ccc(-c2ccccc2)cc1 | 0.558
4 | C=CC(COC(C)=O)NS(=O)(=O)c1ccc(Br)cc1 (centres undefined) | 0.363
5 | O=C1C2C=CC(C(O)c3ccc(B(O)O)cc3)N(Nc3ccccc3)C2C(=O)N1c1ccccc1 (centres undefined) | -0.149
6 | C=CC[C@]1(C(=O)N2CCOCC2)N=C(c2ccc(OCCCO)cc2)O[C@H]1c1ccccc1 | -0.274
7 | COCCCNC(=O)[C@@]1(C)c2ccccc2C(=O)N(Cc2cc(C(F)(F)F)cc(C(F)(F)F)c2)[C@H]1c1ccc(CO)cc1 | -0.385
8 | COc1ccc(C(=O)Nc2cccc(CN3C(=O)[C@]4(O[C@H](CC(=O)N5CCC[C@H]5CO)[C@@H]([Si](C)(C)c5ccc(OC)cc5)[C@@H]4C)c4ccccc43)c2)cc1 | -0.0977
9 | [N-]=[N+]=NCc1ccccc1C[C@@]1(C(=O)NCC(O)CO)N=C(c2ccc(OCCCO)cc2)O[C@@H]1c1ccccc1CN=[N+]=[N-] (some centres undefined) | -0.0621

Assay: inhibitors of hydroxyurea-induced Chk1 phosphorylation, primary screen, imaging, HeLa, phospho-Chk1 nuclear intensity (AID 1187); note: test concentration not given here
Conditions: hydroxyurea-induced phospho-Chk1 immunofluorescence imaging, higher = more signal

Row | SMILES | z-score
10 | COCCOC(=O)N1C(=O)[C@@]2(c3cc(C#CC4(O)CCCCCC4)ccc31)[C@H](C(=O)N1CCCCCCC1)[C@H]1C(=O)O[C@H](c3ccccc3)[C@H](c3ccccc3)N1[C@@H]2c1ccccc1OCCO | 0.298
11 | CCOC(=O)[C@H]1C/C=C/C[C@H](C(=O)OCC)C(=O)O[C@H]2[C@@H](OC)O[C@H](CO)[C@@H](OC(=O)Nc3ccc4c(c3)OCO4)[C@@H]2OC1=O | -0.0843
12 | C#CCN(C(/C=C/c1ccccc1)CO)C(C(=O)O)c1ccccc1 (centres undefined) | 0.353
13 | COCC(=C=CC[C@@H](O)c1ccc(CO)o1)CCO | -0.68
14 | O=C1O[C@H](c2ccccc2)[C@H](c2ccccc2)N2[C@H]1[C@@H](C(=O)O)[C@]1(C(=O)Nc3ccc(C#CC4(O)CCCCCC4)cc31)[C@H]2c1ccc(OCCO)cc1 | -0.198
15 | C=CCOC(=O)[C@H]1[C@@H]2C(=O)O[C@@H](c3ccccc3)[C@@H](c3ccccc3)N2[C@@H](c2ccc(OCCOC(=O)[C@@H]3C[C@@H]4C(=O)NCC(=O)N4[C@@H]3c3ccc(O)cc3)cc2)[C@]12C(=O)Nc1ccccc12 | 0.559
16 | COCCOC(=O)N1C(=O)[C@@]2(c3ccccc31)[C@H](c1ccc(O)cc1)N1[C@H](c3ccccc3)[C@H](c3ccccc3)OC(=O)[C@H]1[C@@H]2C(=O)N1CCc2cc(OC)c(OC)cc2C1 | 0.361
17 | CCOC(=O)C1=C[C@@H](C(C)C)N(S(=O)(=O)c2ccc(C)cc2)[C@H]1c1ccc(C(C)C)cc1 | 0.478
18 | C=C[C@H](C)[C@@H](O)c1ccc(O)c2ccccc12 | 0.841
19 | O=C1C[C@@](C(=O)NC2CC2)(c2ccc([N+](=O)[O-])cc2)[C@@H](c2ccc(CO)cc2)N1CC12CC3CC(CC(C3)C1)C2 | -0.617
20 | O=c1cccc(CCc2ccccc2)o1 | 0.158
21 | C=CC[C@@]1(C(=O)O)N=C(c2ccc(OCCCO)cc2)O[C@@H]1c1ccccc1N=[N+]=[N-] | -0.0861
22 | O=c1cccc(C=Cc2ccccc2)o1 | -0.0437
23 | CC(=O)NCCCC[C@@H]1NC(=O)[C@H]2C[C@@H](C(=O)NCCCCCC[N+](C)(C)C)[C@@H](c3cccc(OCCO)c3)N2C1=O | -0.255
24 | CC1=C2[C@@H](CCc3ccccc3)OB(O)C[C@@H]2n2c(=O)n(-c3ccccc3)c(=O)n2C1 | 0.208
25 | [N-]=[N+]=Nc1ccccc1[C@H]1OC(c2ccc(OCCCO)cc2)=N[C@@]1(CCS(=O)(=O)c1ccccc1)C(=O)O | 0.222
26 | COC(=O)[C@@]1(Cc2ccc(OC)cc2)[C@H]2c3cc(C(=O)N4CCCC4)n(Cc4cc(F)cc5c4OCOC5)c3C[C@H]2CN1C(=O)c1ccccc1 | -0.271
27 | COc1ccc(C#Cc2ccc3c(c2)[C@]2(C(=O)N3)[C@H](c3ccc(O)cc3)N3[C@H](c4ccccc4)[C@H](c4ccccc4)OC(=O)[C@H]3[C@@H]2C(=O)NC[C@H](O)c2ccccc2)cc1 | 0.385

Row | SMILES | z-score
28 | CCCNC(=O)[C@@H]1c2ccccc2C(=O)N(Cc2ccccc2)[C@H]1c1ccc(CO)cc1 | -0.142
29 | COC(=O)C[C@H]1O[C@]2(C(=O)N(Cc3ccccc3)c3ccc(NC(C)=O)cc32)[C@@H](C)[C@@H]1[Si](C)(C)c1ccc(OC)cc1 | 0.536
30 | CC(C)NC(=O)[C@@H]1c2ccccc2C(=O)N(Cc2ccccc2Cl)[C@H]1c1ccc(CO)cc1 | 0.667
31 | COc1ccc(C#Cc2ccc3c(c2)[C@]2(C(=O)N3)[C@H](c3ccc(O)cc3)N3[C@H](c4ccccc4)[C@H](c4ccccc4)OC(=O)[C@H]3[C@@H]2C(=O)N2CCCCCCC2)cc1 | -0.0916
32 | O=C1C2C=CC(C(O)c3ccc(F)cc3)N(Nc3ccccc3)C2C(=O)N1c1ccccc1 (centres undefined) | -0.391
33 | NC(=O)NCC#Cc1ccc2c(c1)[C@]1(C(=O)N2)[C@H](C(=O)NC[C@H](O)c2ccccc2)[C@H]2C(=O)O[C@H](c3ccccc3)[C@H](c3ccccc3)N2[C@@H]1c1ccc(O)cc1 | -0.468
34 | COC(=O)C1=CC(CCCO)=CC(C2CC2)N(Cc2sc3ccccc3c2Cl)C=C1C(=O)OC (centres undefined) | 0.263
35 | O=C1O[C@H](c2ccccc2)[C@H](c2ccccc2)N2[C@H]1[C@@H](C(=O)N1CCN(c3ncccn3)CC1)[C@]1(C(=O)Nc3ccccc31)[C@H]2c1ccc(OCCO)cc1 | -1.1
36 | Cc1ccccc1C(O)C1C=CC2C(=O)N(C)C(=O)C2N1N1CCCCC1 (centres undefined) | -0.0403
37 | O=C(CS)NCCCCCCNC(=O)[C@H]1C[C@H]2C(=O)N3CCC[C@H]3C(=O)N2[C@H]1c1cccc(OCCO)c1 | -0.318
38 | CCCC[C@@H]1C[C@H]1[C@@H](NC(=O)c1ccc(-c2ccccc2)cc1)c1ccc(-c2ccccc2)cc1 | 0.394
39 | C=CC(COC(C)=O)NS(=O)(=O)c1ccc(Br)cc1 (centres undefined) | 0.253
40 | O=C1C2C=CC(C(O)c3ccc(B(O)O)cc3)N(Nc3ccccc3)C2C(=O)N1c1ccccc1 (centres undefined) | -0.329
41 | C=CC[C@]1(C(=O)N2CCOCC2)N=C(c2ccc(OCCCO)cc2)O[C@H]1c1ccccc1 | -0.217
42 | COCCCNC(=O)[C@@]1(C)c2ccccc2C(=O)N(Cc2cc(C(F)(F)F)cc(C(F)(F)F)c2)[C@H]1c1ccc(CO)cc1 | 0.0021
43 | COc1ccc(C(=O)Nc2cccc(CN3C(=O)[C@]4(O[C@H](CC(=O)N5CCC[C@H]5CO)[C@@H]([Si](C)(C)c5ccc(OC)cc5)[C@@H]4C)c4ccccc43)c2)cc1 | 0.131
44 | [N-]=[N+]=NCc1ccccc1C[C@@]1(C(=O)NCC(O)CO)N=C(c2ccc(OCCCO)cc2)O[C@@H]1c1ccccc1CN=[N+]=[N-] (some centres undefined) | 0.0477

Source: PubChem BioAssay
